# According to PubChem BioAssay (NCATS):
# Inconclusive results are not listed. Entries that show only a call come without a potency. Calls of active or inactive are those of the source. Calls follow the shape of the dose curve; as a rule, active = well fitted curve in the direction sought with a large enough effect; inconclusive = small, poorly fitted or top-dose-only effect, or another doubt; inactive = no such curve, though single readings can be large; an effect the other way counts as inactive or inconclusive.
# What was measured:
# [1] = target: Calcium and integrin-binding protein 1 (Homo sapiens) (UniProt Q99828); assay: Confirmatory qHTS for Identification of Calcium Integrin Binding Protein 1 (CIB1) Competitor (AID 1508617); conditions: CIB1 binding competition assay, biochemical qHTS; also: potency is read from the fitted curve at half-maximal effect; nearly all actives have a fitted effect of over 65% in size
# Method in brief: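 Binding competition between test compounds and fluorescent alphaIIb peptide for 1 uM CIB1-GST is monitored by FP at 480/540 nm. Final compound range is up to 114 uM; unlabeled peptide serves as reference competitor.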
# [2] = qHTS to identify inhibitors of the type 1 interferon - major histocompatibility complex class I in skeletal muscle: primary screen against the NCATS Mechanism Interrogation Plate v5.0 (MIPE) Libary (AID 1347411); conditions: iHSKM cells + IFN-b, HiBiT-tagged MHC-I luminescence, 24 h; series mostly up to 45.8 µM; also: nearly all actives have a fitted effect of over 65% in size; also: potency is read from the fitted curve at half-maximal effect
# Method in brief: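 Seed engineered human myoblasts (HLA-B HiBit) in medium without dexamethasone containing 4 ng/ml IFN-beta; after 1 hr add compound titrations (top 46 uM final). Incubate 24 hrs at 37 C, lyse 10 min with HiBiT reagent, read luminescence.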
# [3] = target: Protein phosphatase 1D (Homo sapiens) (UniProt O15297); assay: RapidFire Mass Spectrometry qHTS Assay for Modulators of WT P53-Induced Phosphatase 1 (WIP1) (AID 1347424); conditions: WIP1 dephosphorylation of phosphopeptide, RapidFire MS; series mostly up to 63 µM;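 also: amount of dephosphorylated VEPPL-S-QETFS peptide product formed by WIP1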
# Method in brief: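 RapidFire mass spectrometry measured dephosphorylated peptide after 5 min room-temperature reaction of 2 uM VEPPL-pS-QETFS with 10 nM WIP1 (50 mM Tris-HCl pH 7.5, 30 mM MgCl2, 0.1 mM EGTA, BSA), following 1 hr compound preincubation; 1 uM isotope-labelled product standard.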
# [4] = target: Protein phosphatase 1D (Homo sapiens) (UniProt O15297); assay: Rhodamine-PBP qHTS Assay for Modulators of WT P53-Induced Phosphatase 1 (WIP1) (AID 1347425); conditions: recombinant WIP1, Rhodamine-PBP phosphate fluorescence, real-time; series mostly up to 57.5 µM
# Method in brief: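 Steps: enzyme with Rh-PBP sensor and compounds, room-temperature incubation of 1 hr, baseline read, addition of VEPPL-pS-QETFS (10 uM final), kinetic fluorescence reads at 525/598 nm. Activity equals final minus baseline signal.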
# [5] = Primary qHTS for inhibitors of La Crosse Virus (LACV) - induced cell death in SH-SY5Y cells (AID 1508616); conditions: SH-SY5Y LACV cytopathicity rescue, ATP luminescence, 6 d; series mostly up to 4.29 µM;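 also: top concentration of the series differs between compounds; higher means more rescue of cells from virus-induced death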
# Method in brief: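 SH-SY5Y, 6000 cells/well; cpd via pin tool in DMSO; LACV 0.01 MOI; 6 d 37C 5% CO2; ATPLite, 5 min RT; luminescence normalized to ±virus DMSO controls.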
# Chain of Protein phosphatase 1D (Homo sapiens) (O15297 whole entry, looked up): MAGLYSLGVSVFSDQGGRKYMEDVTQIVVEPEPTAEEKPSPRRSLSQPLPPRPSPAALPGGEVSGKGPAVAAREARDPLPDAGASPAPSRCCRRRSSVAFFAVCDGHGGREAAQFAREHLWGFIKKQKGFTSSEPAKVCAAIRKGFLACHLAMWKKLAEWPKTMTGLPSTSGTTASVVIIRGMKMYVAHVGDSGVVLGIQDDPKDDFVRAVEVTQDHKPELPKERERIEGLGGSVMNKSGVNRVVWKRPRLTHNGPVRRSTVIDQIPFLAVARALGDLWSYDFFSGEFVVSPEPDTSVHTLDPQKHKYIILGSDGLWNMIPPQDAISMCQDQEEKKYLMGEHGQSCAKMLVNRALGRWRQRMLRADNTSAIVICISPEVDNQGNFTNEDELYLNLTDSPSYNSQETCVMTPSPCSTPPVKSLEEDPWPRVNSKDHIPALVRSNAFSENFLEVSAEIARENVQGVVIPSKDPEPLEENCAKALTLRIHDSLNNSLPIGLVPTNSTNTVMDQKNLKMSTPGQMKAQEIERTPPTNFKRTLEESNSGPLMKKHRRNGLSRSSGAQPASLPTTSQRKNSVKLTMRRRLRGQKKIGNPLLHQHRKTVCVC
# Chain of Calcium and integrin-binding protein 1 (Homo sapiens) (Q99828 whole entry, looked up): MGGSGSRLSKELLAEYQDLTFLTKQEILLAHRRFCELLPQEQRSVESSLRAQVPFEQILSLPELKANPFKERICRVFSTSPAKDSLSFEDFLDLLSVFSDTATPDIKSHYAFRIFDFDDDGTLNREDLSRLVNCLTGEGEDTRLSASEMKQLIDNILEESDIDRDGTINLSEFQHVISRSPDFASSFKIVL
compound,measurement,setting,value
CCN(CC)CCN(Cc1ccc(-c2ccc(C(F)(F)F)cc2)cc1)C(=O)Cn1c(SCc2ccc(F)cc2)nc(=O)c2c1CCC2,Potency,[1],35.5 µM (active)
COCCOc1ccc(N2CCN(CCn3ncc4c3nc(N)n3nc(-c5ccco5)nc43)CC2)cc1,Potency,[2],inactive
CCN1CCN(Cc2ccc(NC(=O)c3ccc(C)c(NC(=O)c4cncc(-c5cccs5)c4)c3)cc2C(F)(F)F)CC1,Potency,[2],2.94 µM (active)
CCN1CCN(Cc2ccc(Nc3ncc(F)c(-c4cc(F)c5nc(C)n(C(C)C)c5c4)n3)nc2)CC1,Potency,[2],10.4 µM (active)
Cc1ccc([N+](=O)[O-])cc1S(=O)(=O)N(C)/N=C/c1cnc2ccc(Br)cn12,Potency,[2],0.104 µM (active)
Cc1cc(Nc2cc(N3CCN(C)CC3)nc(/C=C/c3ccccc3)n2)n[nH]1,Potency,[2],5.23 µM (active)
CCC(C(=O)O)c1ccc(N2Cc3ccccc3C2=O)cc1 (stereo not given),Potency,[3],inactive
same,outcome,[4],inactive
same,outcome,[5],inactive
Cc1ccc(NC(=O)c2ccc(CN3CC[C@H](N(C)C)C3)c(C(F)(F)F)c2)cc1Nc1nccc(-c2cncnc2)n1,Potency,[2],16.1 µM (active)
COc1cc2ncnc(Nc3cccc(Cl)c3F)c2cc1OC(=O)N1CCN(C)C[C@H]1C,Potency,[2],inactive
O=C(NOCC(O)CO)c1ccc(F)c(F)c1Nc1ccc(I)cc1F (stereo not given),Potency,[2],inactive
COc1ccc(N(C)c2nc(C)nc3ccccc23)cc1,Potency,[2],inactive
CCO[C@@H]1OC(=O)C[C@@H]1NC(=O)[C@@H]1CCCN1C(=O)[C@@H](NC(=O)c1ccc(N)c(Cl)c1)C(C)(C)C,Potency,[2],inactive
Cc1ccc(S(=O)(=O)Cc2nc(-c3ccc(C(=O)NCc4cccnc4)cc3)oc2C)cc1,Potency,[2],inactive
